Test results: PMC5540273 (PLoS ONE, 2017)

Columns and labels:
Details in all cases: concentration: 1 μM, replicates: in singlicate; n = 1
HIPK3 = system: HIPK3
HIPK4 = system: HIPK4
HPK1 = system: HPK1
HUNK = system: HUNK
ICK = system: ICK
IGF1R = system: IGF1R
IKK-alpha = system: T1, IKK-alpha
T1 construct: gene CHUK

IKK-beta = system: T2, IKK-beta
T2 construct: gene IKBKB

IKK-epsilon = system: T3, IKK-epsilon
T3 construct: gene IKBKE

INSRR = system: INSRR
INSR = system: INSR
IRAK1 = system: IRAK1
IRAK3 = system: IRAK3
IRAK4 = system: IRAK4
ITK = system: ITK
[1] = system: JAK1(JH1domain-catalytic)
[2] = system: JAK1(JH2domain-pseudokinase)
[3] = system: JAK2(JH1domain-catalytic)
[4] = system: JAK3(JH1domain-catalytic)
JNK1 = system: T4, JNK1
T4 construct: gene MAPK8
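Further: KINOMEscan kinase panel screen.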

Row | SMILES | %Inh (HIPK3) [%] | %Inh (HIPK4) [%] | %Inh (HPK1) [%] | %Inh (HUNK) [%] | %Inh (ICK) [%] | %Inh (IGF1R) [%] | %Inh (IKK-alpha) [%] | %Inh (IKK-beta) [%] | %Inh (IKK-epsilon) [%] | %Inh (INSRR) [%] | %Inh (INSR) [%] | %Inh (IRAK1) [%] | %Inh (IRAK3) [%] | %Inh (IRAK4) [%] | %Inh (ITK) [%] | %Inh [1] [%] | %Inh [2] [%] | %Inh [3] [%] | %Inh [4] [%] | %Inh (JNK1) [%]
1 | COc1ccc(-c2cc3c(C)nc(N)nc3n([C@H]3CC[C@H](O)CC3)c2=O)cn1 | 0 | 0 | 0 | 0 | 0 | 0 | 0 | 0 | 0 | 0 | 0 | 0 | 0 | 0 | 0 | 0 | 0 | 0 | 0 | 0
2 | O=C(Nc1n[nH]c2nc(-c3ccccc3)c(Cl)cc12)C1CC1 [SB-734909] | 33 | 0 | 11 | 20 | 29 | 0 | 43 | 56 | 0 | 8 | 31 | 26 | 23 | 24 | 0 | 14 | 22 | 13 | 0 | 56
3 | CN1C(=O)C(Nc2cc(Cl)c(O)c(Cl)c2)=C(c2ccc(Cl)cc2)C1=O [SB-404321] | 0 | 0 | 12 | 0 | 6 | 0 | 0 | 0 | 0 | 0 | 0 | 0 | 0 | 0 | 0 | 13 | 0 | 0 | 0 | 24
4 | Cc1ccc(-c2ccc3c(ccc4sc5c(c43)NC[C@@H](C)N=C5N(C)C)n2)cn1 | 0 | 9 | 8 | 5 | 0 | 0 | 11 | 0 | 0 | 0 | 0 | 0 | 0 | 0 | 0 | 0 | 0 | 0 | 0 | 4
5 | COc1cc2ncn(-c3cc(OCc4ccc(S(C)(=O)=O)cc4)c(C(N)=O)s3)c2cc1OC [GW869979] | 2 | 26 | 10 | 2 | 19 | 6 | 0 | 7 | 25 | 0 | 13 | 26 | 4 | 21 | 16 | 2 | 11 | 18 | 30 | 36
6 | O=C(Nc1ccc2c(c1)OCO2)NC1CCN(c2ccnc(NCc3ccc(F)cc3)n2)CC1 [GSK1379859] | 9 | 0 | 29 | 1 | 0 | 0 | 0 | 0 | 11 | 0 | 45 | 0 | 0 | 0 | 0 | 7 | 0 | 0 | 0 | 0
7 | Nc1nc(N)c2nc(-c3ccccc3)[nH]c2n1 [SKF-12778] | 10 | 13 | 57 | 11 | 15 | 15 | 4 | 17 | 12 | 12 | 0 | 34 | 0 | 3 | 8 | 11 | 84 | 50 | 39 | 20
8 | Nc1nccc2scc(-c3ccc4c(c3)CCN4C(=O)Cc3ccccc3)c12 [GSK2576924] | 11 | 0 | 18 | 0 | 0 | 1 | 0 | 0 | 12 | 0 | 0 | 0 | 0 | 0 | 4 | 19 | 0 | 4 | 0 | 0
9 | COc1cc2nccc(Nc3cccc(Oc4ccccc4)c3)c2cc1OC.Cl [GW284543] | 0 | 21 | 2 | 15 | 0 | 14 | 0 | 0 | 0 | 0 | 4 | 0 | 2 | 0 | 13 | 0 | 1 | 0 | 0 | 1
10 | Nc1nc(-c2ccccc2F)c(-c2ccnc3ccccc23)s1 [GW560459] | 3 | 0 | 7 | 12 | 0 | 20 | 28 | 9 | 18 | 0 | 94.4 | 30 | 17 | 15 | 3 | 18 | 0 | 9 | 0 | 56
11 | CCC(=O)c1c(-c2ccccc2)c2cc(Cl)ccc2c(=O)n1Cc1cc(S(C)(=O)=O)n(CCC(C)(C)O)n1 | 0 | 3 | 17 | 0 | 0 | 4 | 0 | 3 | 30 | 10 | 13 | 2 | 25 | 1 | 5 | 3 | 0 | 0 | 3 | 99.6
12 | CCC(=O)c1c(-c2ccccc2)c2cc(Cl)ccc2c(=O)n1Cc1cc(S(C)(=O)=O)n(CC(F)F)n1 | 0 | 0 | 0 | 3 | 0 | 10 | 0 | 0 | 0 | 0 | 0 | 26 | 0 | 27 | 0 | 2 | 0 | 0 | 0 | 99.1
13 | COc1cc(OC)cc(-c2cc3cnc(N)nc3nc2NC(=O)NC(C)(C)C)c1 | 0 | 0 | 0 | 0 | 0 | 0 | 7 | 9 | 7 | 0 | 0 | 0 | 0 | 0 | 0 | 0 | 0 | 0 | 0 | 0
14 | CCc1ccc(-c2ccc3c(c2)-c2nn(C)cc2S(=O)(=O)N3C)cc1 | 0 | 0 | 18 | 47 | 0 | 0 | 0 | 1 | 0 | 0 | 0 | 0 | 0 | 10 | 0 | 0 | 10 | 0 | 0 | 0
15 | Cc1nnc(-c2ccc(C)c(-c3ccc(C(=O)O)cc3)c2)o1 [GW608005] | 7 | 0 | 7 | 0 | 0 | 0 | 30 | 25 | 1 | 10 | 0 | 0 | 0 | 13 | 4 | 3 | 0 | 24 | 0 | 1
16 | COc1cc2nccc(Nc3ccc(OCc4ccc(NC(C)=O)cc4)cc3)c2cc1OC.Cl [GW440135] | 0 | 0 | 36 | 21 | 0 | 0 | 10 | 0 | 3 | 8 | 0 | 28 | 1 | 0 | 5 | 20 | 0 | 0 | 0 | 15
17 | COC(=O)c1c(-c2ccccc2)c2cc(Br)ccc2c(=O)n1Cc1ccc(S(C)(=O)=O)cc1 | 10 | 5 | 0 | 27 | 50 | 9 | 9 | 6 | 15 | 1 | 13 | 19 | 32 | 18 | 30 | 19 | 0 | 6 | 0 | 97.2
18 | CCC(=O)c1c(-c2ccccc2)c2cc(Cl)ccc2c(=O)n1Cc1cc(C(=O)NC2CC2)n(C)n1 | 2 | 1 | 0 | 0 | 4 | 0 | 5 | 10 | 0 | 0 | 0 | 21 | 0 | 20 | 0 | 10 | 3 | 0 | 6 | 99.7
19 | Cc1nnc(-c2ccc3ncn(-c4ccc(S(C)=O)cc4)c3c2)o1 (stereo not drawn) | 13 | 6 | 0 | 0 | 0 | 0 | 25 | 7 | 0 | 0 | 0 | 0 | 0 | 0 | 15 | 33 | 28 | 0 | 0 | 6
20 | CCn1c(-c2ccoc2)nc2cnccc21 [SB-733887] | 20 | 0 | 35 | 0 | 14 | 0 | 30 | 29 | 60 | 0 | 96.3 | 59 | 0 | 50 | 9 | 9 | 65 | 16 | 0 | 9
21 | COc1cccc(C2=C(Nc3cccc(C(=O)O)c3)C(=O)NC2=O)c1 [SB-390770] | 1 | 7 | 5 | 20 | 0 | 8 | 0 | 6 | 0 | 19 | 0 | 0 | 7 | 0 | 1 | 1 | 2 | 33 | 94.7 | 22
